In PubChem BioAssay (NCI):
Compounds without any hit were thinned out: in the full panel of roughly 83,000, 20% have a hit.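 How to read the values: 0–100, growth inhibition (40 = 60% inhibited); 0, no net growth; -100 to 0, cell death (-40 = 40% of starting cells died; -100 = all dead).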 A number with no mark means an inactive call. Active and inactive are the calls of the source. How the source made its calls: active means growth percent below 10; inactive means the rest.

Experiments:
Assay in all cases: NCI-60 one-dose screen, 48 h (100 = growth as untreated, 0 = no growth, -100 = all killed)
[1] = test system: DU-145 prostate; settings: 10 µM unless noted
[2] = test system: K-562 leukemia; settings: 10 µM unless noted
[3] = test system: MALME-3M melanoma; settings: 10 µM unless noted
[4] = test system: MDA-MB-231 breast; settings: 10 µM unless noted
[5] = test system: RXF 393 renal; settings: 10 µM unless noted
[6] = test system: SF-268 CNS; settings: 10 µM unless noted
[7] = test system: SF-295 CNS; settings: 10 µM unless noted
[8] = test system: SF-539 CNS; settings: 10 µM unless noted
[9] = test system: UACC-257 melanoma; settings: 10 µM
[10] = test system: M14 melanoma; settings: 10 µM unless noted
[11] = test system: HCT-15 colon; settings: 10 µM unless noted
[12] = test system: HT29 colon; settings: 10 µM unless noted
[13] = test system: SNB-75 CNS; settings: 10 µM unless noted
[14] = test system: SNB-19 CNS; settings: 10 µM unless noted
[15] = test system: U251 CNS; settings: 10 µM unless noted
[16] = test system: PC-3 prostate; settings: 10 µM unless noted
[17] = test system: SK-MEL-5 melanoma; settings: 10 µM unless noted
[18] = test system: UACC-62 melanoma; settings: 10 µM unless noted
[19] = test system: LOX IMVI melanoma; settings: 10 µM unless noted
[20] = test system: SK-MEL-28 melanoma; settings: 10 µM unless noted

Row | SMILES | growth [1] | growth [2] | growth [3] | growth [4] | growth [5] | growth [6] | growth [7] | growth [8] | growth [9] | growth [10] | growth [11] | growth [12] | growth [13] | growth [14] | growth [15] | growth [16] | growth [17] | growth [18] | growth [19] | growth [20]
1 | CCNC(=O)Oc1ccc(/C(=C(/C)c2ccc(Cl)cc2)c2ccc(OCCN(C)C)cc2)cc1 | 92.1% | 11.7% | 13.4% | 79.8% | 55.8% | 75.6% | 94.4% | 66% | 81% | 64.2% | 47% | 15.2% | 75.4% | 81.1% | 58.8% | 62.8% | 70.7% | 86.4% | 41.5% | 93.4%
2 | CCOC(=O)C1=C(C)Nc2nc3ccccc3n2C1c1cccc(Br)c1 (stereo not given) | 93.3% | 29.9% | 51.9% | 79% | 99.7% | 94.7% | 60.7% | 85.8% | 87.1% | 63.4% | 48.5% | 49.3% | 53.9% | 77.2% | 88.8% | 84.1% | 80.4% | 60.3% | 82.3% | 84.9%
3 | C=C(C)[C@@H]1CC[C@]2(C(=O)ON)CC[C@]3(C)[C@H](CC[C@@H]4[C@@]5(C)C/C(=C/c6ccc(Br)cc6)C(=O)C(C)(C)[C@@H]5CC[C@]43C)[C@@H]12 | 79.2% | 46.3% | 83.2% | 80.6% | 78.4% | 81.1% | 74.9% | 75.9% | 81.1% | 76% | 57.8% | 71.5% | 104% | 78.2% | 70.8% | 45.8% | 86.1% | 59.5% | 69.7% | 84.7%
4 | C=C(C)[C@@H]1CC[C@]2(COS(C)(=O)=O)CC[C@]3(C)[C@H](CC[C@@H]4[C@@]5(C)CCCNC(C)(C)[C@@H]5CC[C@]43C)[C@@H]12 | 42.1% | 1.12% (active) | 97% | 91.6% | 85.3% | 106% | -40.1% (active) | 84.9% | 107% | 84% | 3.99% (active) | 19.7% | 112% | 81.5% | 13.6% | 67.7% | 97.4% | 74.8% | -79% (active) | 103%
5 | C=C(C)[C@@H]1CC[C@]2(C)[C@H](CC=C3[C@@H]4CC(C)(C)CC[C@]4(C(=O)NCC#CCN4CCN(C)CC4)CC[C@]32C)[C@@]1(C)CCC#N | 63.4% | -7.15% (active) | 34.6% | 47.8% | 53.7% | 65.4% | 70.5% | 87.7% | 91.3% | -63.7% (active) | 21.4% | 26.8% | 67% | 72.5% | 53.6% | 37.3% | 53.4% | 79% | 12.3% | 96.9%
6 | COc1ccc2c(c1)c(-c1nnc(N)nc1-c1cn(C)c3ccccc13)cn2C | 104% | 83.5% | 85.6% | 91.1% | 93.2% | 101% | 99.5% | 91.8% | 93.8% | 85.7% | 87% | 96% | 42.9% | 93.2% | 102% | 88.8% | 97.8% | 79% | 90.8% | 97.3%
7 | O=C(Nc1cccc(-c2nc(-c3ccc(NC(=O)c4cccs4)cc3Cl)no2)c1)Nc1ccc(NC(=O)C2CC2)c(C(F)(F)F)c1 | -13.4% (active) | -11.1% (active) | -80.6% (active) | -58.2% (active) | -83.7% (active) | -33.8% (active) | -63.1% (active) | -85.4% (active) | -32.2% (active) | -41.1% (active) | 0.554% (active) | -11.2% (active) | -66.4% (active) | -17.7% (active) | -49.7% (active) | -56.3% (active) | -90.7% (active) | -73.8% (active) | -87.1% (active) | -83.3% (active)
8 | CCn1c2ccc(/C=N/NS(=O)(=O)CCN(C)C)cc2c2cc(/C=N/NS(=O)(=O)CCN(C)C)ccc21 | 105% | 94.1% | 85.3% | 89.7% | 96.6% | 90.2% | 103% | 90.5% | 103% | 104% | 108% | 103% | 107% | 100% | 99.8% | 100% | -96.7% (active) | 98.6% | 98.6% | 106%
9 | Cc1cc(=O)n2nc(-c3cn(C)c4ccc(Cl)cc34)sc2n1 | 90.1% | 99.2% | 93% | 82.3% | 59.5% | 87% | 105% | 83% | 97% | 92% | 86.4% | 104% | 97% | 96.6% | 98.5% | 86.2% | 88.8% | 86.8% | 85.4% | 100%
10 | O=S(=O)(NC1CC2CCC1C2)c1ccc2c(c1)C(=NO)c1cc(S(=O)(=O)NC3CC4CCC3C4)ccc1-2 (stereo not given) | 4.92% (active) | 11.9% | -78.9% (active) | -21.9% (active) | -9.66% (active) | 8.95% (active) | 62.9% | -35% (active) | 105% | 24.9% | 31.2% | 22.3% | 37.2% | 63.3% | -64.2% (active) | 59.2% | 93% | 71% | -90.5% (active) | 92.3%
11 | COc1ccc(Cn2cc3c(c2-c2cc(OC)c(OC)c(OC)c2)CCCc2cnoc2-3)cc1N | 17.2% | 20.3% | 54.9% | 35.2% | -5.39% (active) | 58% | 0% (active) | 1.95% (active) | 90.3% | 0.685% (active) | 26.8% | 14.6% | -14.5% (active) | 28.7% | 32.6% | 35.5% | 23.1% | 41.5% | 45.1% | 65.9%
12 | O=c1c2ccccc2nc(COc2ccccc2)n1/N=C/C=C/c1ccccc1 | 104% | 109% | 96.9% | 93.4% | 101% | 97.5% | 102% | 100% | 95.3% | 97.8% | 76.9% | 98.1% | 83.4% | 82.9% | 98.4% | 89.6% | 99.3% | 94.5% | 72.1% | 94.3%
13 | C#CCOc1ccc(C(Nc2cc(Cl)ccc2Cl)c2nnnn2C2CCCCC2)cc1 (stereo not given) | 97.7% | 83.5% | 101% | 73.7% | 92.6% | 83.4% | 80.7% | 95.3% | 102% | 92.2% | 86.4% | 92.7% | 95.1% | 86% | 82.7% | 76.9% | 95.4% | 66.7% | 97.7% | 107%
14 | COc1ccc(OC)c(NC2=C(Cl)C(=O)C(C)=C(C)C2=O)c1 | 104% | 55.8% | 98.7% | 76.6% | 107% | 93.9% | 100% | 99% | 86.8% | 97.8% | 94.7% | 105% | 71.7% | 95.3% | 94.1% | 77.6% | 89.6% | 93.8% | 89.1% | 108%
15 | CN1CCN(Cc2ccc(NC(=O)c3cncc(C#Cc4[nH]nc5ncncc45)c3)cc2C(F)(F)F)CC1 | 56.6% | 12.4% | -5.86% (active) | 22.9% | 43.4% | 73.7% | 97% | 43.4% | 86.1% | 15% | 65.4% | 25.8% | 78.2% | 97.3% | 76.8% | 81.3% | 71.2% | 39.6% | 13% | 37.7%
